From PubChem
HT1080-NT tox: kills 2HG-producing HT-1080-NT fibrosarcoma cells; HT-1080-NT fibrosarcoma viability, CellTiter-Glo ATP luminescence, 48 h; Potency, µM (highest dose often 46.1 µM), for the others: at the top dose activity, negative = less viability, actives largely listed as cytotoxic; 360,000 tested, 1.6% active; AID 686970;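 further: NT is the 2HG producing partner of a matched IDH1 knockdown line; potency means the concentration at half of the fitted maximal effect; 0% = DMSO-treated cells and -100% = media-only wells without cells; nearly all actives have a fitted effect of over 55% in size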
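Read-out is CellTiter-Glo luminescence after 10 minutes at room temperature, following 48 hours' compound treatment of HT-1080-NT cells (750 cells/well, RPMI, 5% FBS, 37 degrees C).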
Giardia killer: kills Giardia lamblia | Giardia lamblia trophozoite viability | activity change, % at 7.66 µM, hits read low | 340,000 tested, 0.15% active | AID 540267; in the data active means activity change below about -80%; inconclusive means between about -30% and that limit;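 further: parasites exposed to compound for two days anaerobically before the ATP read; on the % scale 0 is the no-effect control and ±100 the full control effect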
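ATP-content bioluminescence gauges trophozoite survival. Cells (100/well) receive compound and incubate anaerobically for 48 hrs at 37 deg C; detection reagent follows for 15-30 min at room temperature.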
IL-1B inflam inh: inhibitors of inflammasome signaling (IL-1 beta secretion); activity change, % at 57.5 µM; 360,000 tested, 4.7% active; THP-1 LPS/ATP IL-1B secretion, AlphaLISA, 16 h; stronger effect = lower value; in the data active means activity change below about -50%; inconclusive means mostly about -30% to -49%; further: on the % scale 0 is the no-effect control and ±100 the full control effect
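Secreted IL-1B measured by AlphaLISA bead assay after 16 h compound exposure of THP-1 cells; compounds (final up to 57.5 uM) added 1 h before LPS (250 ng/mL) and ATP (1.25 mM) stimulation; lower signal means less secretion.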
HepG2 viability: counter-screen for TGF-b inhibitors: cytotoxicity in HepG2 cells; Potency, µM (series often up to 46.1 µM), for inactives: at the highest dose activity change, negative = cytotoxicity, actives largely listed as cytotoxic; HepG2 CAGA-GFP viability, ATP luminescence, 18 h; 410,000 tested, 0.76% active; further: potency means the concentration at half of the fitted maximal effect
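CellTiter-Glo luminescence gave cytotoxicity after 18 hours at 37 degrees C. The cells were HepG2 CAGA-GFP in 1% FBS DMEM, stimulated with 500 pg/mL TGF-beta after compound addition. %Activity was normalised to no-cell wells (complete cell-killing) and DMSO (no toxicity), and curves were fitted and classified.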
HT1080 IDH1KD tx: HT-1080 IDH1 knockdown cell toxicity (counter line). HT-1080 IDH1 knockdown viability, ATP luminescence, 48 h. Potency, µM (series often up to 46.1 µM), inactives show at the top dose activity, negative = toxicity, most hits filed as cytotoxic. 360,000 tested, 2% active. AID 686971;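 further: potency means the concentration at half of the fitted maximal effect; 0% = DMSO wells and -100% = cell-free medium wells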
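% activity derives from luminescence (CellTiter-Glo), normalised to DMSO and no-cell wells. HT-1080-IDH1KD cells, 750/well, had 48 h compound exposure at 37 °C.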
TGFb inhibitor: TGF-b pathway inhibition; HepG2 CAGA-GFP TGF-b/SMAD3 reporter, GFP fluorescence, 18 h; TGF-beta stimulated, 500 pg/mL final; Potency, µM (doses to about 46.1 µM), for inactives: at the highest dose activity, negative = inhibition, hits mostly inhibitors; 410,000 tested, 1.2% active; AID 588855; further: potency means the concentration at half of the fitted maximal effect; on the % scale 0 is the no-effect control and ±100 the full control effect; nearly all actives have a fitted effect of over 65% in size
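Inhibition was scored as loss of TGF-beta-induced (500 pg/mL final, 18 hours, 37 degrees C) GFP in HEPG2 cells carrying a CAGA-GFP reporter, in DMEM with 1% FBS. Well GFP was summed per cell; Activity was normalised to unstimulated and stimulated DMSO wells, then concentration-response fitting.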
Active calls of the source: *; i = inactive; ? = inconclusive; . = no result given; ! = a repeat was not active; [ ] = dose if it differs, or a comment. Compounds with a hit are over-represented: about 6.5% of the library has one in this group of screens. Unless noted, the call rests on the fitted dose curve; in most records, active means well fitted curve in the direction sought with a large enough effect; inconclusive means small, poorly fitted or top-dose-only effect, or another doubt; inactive means no such curve, though single readings can be large; an effect the other way counts as inactive or inconclusive.

SMILES	HT1080-NT tox	Giardia killer	IL-1B inflam inh	HepG2 viability	HT1080 IDH1KD tx	TGFb inhibitor
O=C1NC[C@H](Cc2ccccc2)N(C[C@@H]2CCCN2C[C@H](Cc2ccccc2)N2C[C@H](Cc3ccccc3)N(CC3CCCCC3)C(=O)C2=O)C1=O	?	.	-77*	-55%	?	18µM*
CCCn1c(=O)c(C(=O)N/N=C/c2ccc(F)cc2)c(O)c2ccccc21	15%	-9	4	8%	-2%	-2%
Cc1ccc(CNC(=O)Cn2ncn3cccc3c2=O)cc1	-3%	-18	-8	-1%	-2%	9%
CSCCNC(=O)Nc1c(-c2c(Cl)cccc2Cl)noc1C	6%	10	0	14%	16%	15%
COc1ccccc1CNCC(O)(c1ccc(Cl)cc1)c1ccc(Cl)cc1	13µM*	11	?	-103%	11µM*	?
O=C(c1ccc2c3c(cccc13)CC2)C1CCCN(Cc2cccnc2)C1 (stereo not drawn)	-28%	45	-78*	-20%	-18%	-4%
CN(C)c1c([N+](=O)[O-])cc(N2C(=O)C=CC2=O)cc1[N+](=O)[O-]	3%	3	-99*	3%	0%	2%
CN(CC(=O)Nc1ccc(Cl)cc1)C(=O)c1ccc(-n2cncn2)c([N+](=O)[O-])c1	-1%	14	-5	-8%	-17%	3%
CC(C)NC(=O)N(C)C[C@H]1Oc2c(NC(=O)Nc3ccc(C(F)(F)F)cc3)cccc2C(=O)N([C@H](C)CO)C[C@@H]1C	-8%	-18	?	-26%	-11%	?
Cc1cc(C(=O)Nc2nc3c(s2)CCCC3)cs1	6.3µM*	-2	?	-7%	?	-3%
CN1CCN(c2ncnc3c2ncn3[C@H]2CN(Cc3ccc(-c4ccccc4)cc3)C[C@@H](CO)O2)CC1	18µM*	.	-4	11µM*	9.2µM*	?
Cc1cccc(C)c1Nc1c(-c2ccc(N3CCOCC3)cc2)nc2ncccn12	0%	16	?	-88%	0%	0%
CCn1cc(C(=O)NCCC(C)C)c(=O)c2cc(F)c(N3CCN(C)CC3)cc21	-6%	0	-3	-16%	-10%	-7%
COc1ccc(NC(=O)CSc2n[nH]c(C(C)C)n2)c([N+](=O)[O-])c1	-3%	3	-67*	-2%	2%	0%
CCOc1ccc(OCc2ccc(C(=O)NN=Cc3ccc[nH]3)cc2)cc1	0.65µM*	-13	?	-17%	?	-20%
CCc1nnc(NC(=O)CSc2nnc(-c3ccccc3NC(=O)c3ccccc3)o2)s1	13µM*	-17	31	-24%	-25%[9.24 µM]	-17%
C[C@H](CO)N1C[C@H](C)[C@@H](CN(C)Cc2ccncc2)Oc2c(NS(=O)(=O)c3ccc(Cl)cc3)cccc2C1=O	-16%	-12	4	-5%	?	2%
CCN1CCN(Cc2ccc(NC(=O)c3cc(NC(=O)c4cc(C)on4)cc(OC)c3)cc2C(F)(F)F)CC1	?	18	-83*!	-37%	?	?
CCCCCCCNC(=O)C1(CC2CC(c3cccc(Br)c3)=NO2)CCN(C(=O)OC(C)(C)C)CC1 (stereo not drawn)	7%	3	-2	-10%	0%	-1%
COc1oc(C(=O)NC2CCCCC2)c(-c2ccc(Cl)cc2)c1S(=O)(=O)c1ccccc1	?	-1	-58*	-2%	?	0%
CCN1CCN(Cc2ccc(NC(=O)c3cc(NC(=O)c4cnn(-c5ccccc5)c4N)cc(OC)c3)cc2C(F)(F)F)CC1	?	0	81	-79%	18µM*	?
COCCNc1nc(Nc2ccc(C)cc2C)c2sc(-c3ccccc3)cc2n1	?	.	-25	-16%	?	-26%
C[C@@H]1CN([C@H](C)CO)C(=O)Cc2cc(NC(=O)Cn3cnnn3)ccc2O[C@@H]1CN(C)Cc1ccc(Cl)c(Cl)c1	-2%	-10	-59*	-53%	-16%	?
O=C(CCl)Nc1c(C(=O)Nc2ccc3c(c2)OCCO3)oc2ccccc12	?	16	-99*	16µM*	?	?
COc1ccc(NC(=O)Nc2nnc(N(C)C3CCCCC3)s2)c(OC)c1	.	.	.	-104%	.	11µM*
SMILES	HT1080-NT tox	Giardia killer	IL-1B inflam inh	HepG2 viability	HT1080 IDH1KD tx	TGFb inhibitor
Cc1ccnc(NC(=O)CCNC(=O)c2ccc(Br)cc2)c1	-1%	.	-5	-1%	-3%	-4%
CCCC(C)c1nnc(NC(=O)CN2C(=O)c3ccccc3C2=O)s1 (stereo not drawn)	7%	4	0	-36%	0%	0%
COc1cccc(C2=NC(C)(C)NC(c3ccccc3O)C2)c1 (stereo not drawn)	0%	3	?	18µM*	-5%	?
Cc1ccc(Cl)cc1N1CCN(CC(=O)Nc2ccc(CN3CCCCC3)cc2)CC1	21µM*	14	-18	-46%	23µM*	24%
Cn1c2c(c(=O)n(C)c1=O)C(C(F)(F)F)(C(F)(F)F)N=C(CCC1CCCCC1)N2	?	-20	-58*	-31%	?	?
CCOCC(=O)Nc1cc([N+](=O)[O-])ccc1OC	17%	-16	21	1%	-12%	3%
CCc1cc(C(=O)c2ccc(OC)cc2)c(NC(=O)CN2CCCCC2)s1	?	-2	-19	3%	0%	1%
Cc1ccc(C(=O)O/N=C2\CCS(=O)(=O)c3sccc32)cc1	14%	-19	13	23%	6%	17%
N=c1c(S(=O)(=O)c2ccc(Br)cc2)cc2c(=O)n3ccccc3nc2n1Cc1ccco1	-5%	?	?	-64%	-2%	7.9µM*
CN(C)c1ccc(N=C/C=C2\N(C)c3ccccc3C2(C)C)cc1	?	22	-89*	-39%	?	?
Cc1c(C#N)c(N)nc2c3c(sc12)NC(=O)CC3c1ccccc1 (stereo not drawn)	-5%	-13	18	3%	0%	0%
Cc1cc(Br)cn2c(Cc3ccsc3)c(-c3ccccc3)nc12	-16%	.	16	-39%	-15%	?
O=C(CCl)N=c1sccn1Cc1ccccc1Cl	0.092µM*	12	-100*	10µM*	0.092µM*	11µM*
O=C(Nc1ccccc1)C1=C[C@@H](C2CCCCC2)C[C@@H](OCc2ccc(CO)cc2)O1	-18%	0	0	-17%	-22%	-10%
CCOc1cc(CNCCO)c(Cl)cc1OCC(=O)NCCc1ccccc1	1%	-16	-5	-30%	30%	-20%
CCc1nc2ccc(C(=O)Nc3cccc(NS(C)(=O)=O)c3)cn2c1N(C)C(=O)c1cccc(OC)c1	7%	.	-78*	-3%	16%	15%
Cc1ccc(N2CCN(C(=O)C3CCN(S(=O)(=O)c4cccc5nsnc45)CC3)CC2C)cc1 (stereo not drawn)	26%	-4	-15	-21%	9%	-18%
CCN(CC)CCCNC(=O)c1ccc2c(c1)N(Cc1c(F)cccc1Cl)C(=O)c1ccccc1S2	.	.	.	11µM*	.	10µM*
COc1cccc(C(=O)NC(=S)Nc2ccc(N3CCCC3)cc2)c1	-2%	-2	-57*	-4%	0%[9.24 µM]	1%
COc1ccc(-c2nc(C#N)c(N3CCCCCC3)o2)cc1	0%	9	-63*	-5%	-18%	-16%
CN1C(=O)c2ccc(NC(=O)c3cccc(N4C(=O)CCC4=O)c3)cc2C1=O	1%	5	-1	4%	-6%	1%
